Results filed as inconclusive are left out. Calls of active or inactive are those of the source. Calls come from the whole dose curve; as a rule, active = well fitted inhibition curve with a large enough effect; inconclusive = small, poorly fitted or top-dose-only effect; inactive = flat fitted curve, though single readings scatter.
How the values were obtained:
[1] = system: CRL-7250; assay: Cytotoxic Profiling of Annotated Libraries Using Quantitative High-Throughput Screening (AID 1296008); conditions: Five cell lines viability, CellTiter-Glo ATP luminescence, 48-72 h; max response: hits give low values; for max response: % is set by controls: 0 for no effect and ±100 for the full control effect
How it was run: (§1)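 Cells exposed to compounds for 48 or 72 hr at 37 degrees Celsius. Viability read as ATP-coupled luminescence with CellTiter-Glo after 10 min at room temperature.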

[2] = system: HEK293; assay: as above; conditions: Five cell lines viability, CellTiter-Glo ATP luminescence, 48-72 h; max response: hits give low values
How it was run: as §1

[3] = system: HaCat; assay: as above; conditions: Five cell lines viability, CellTiter-Glo ATP luminescence, 48-72 h; max response: hits give low values
How it was run: as §1

[4] = system: KB-3-1; assay: as above; conditions: Five cell lines viability, CellTiter-Glo ATP luminescence, 48-72 h; max response: hits give low values
How it was run: as §1

[5] = system: NIH3T3; assay: as above; conditions: Five cell lines viability, CellTiter-Glo ATP luminescence, 48-72 h; max response: hits give low values
How it was run: as §1

[6] = system: HACAT; assay: qHTS assay to identify novel small-molecules to repurpose for Merkel cell carcinoma treatment (AID 1296009); conditions: MCC and control cell lines, CellTiter-Glo viability, 72 h; at 44.8 µM (top of the series) unless noted
How it was run: (§2)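 CellTiter-Glo luminescence after 72 hr compound exposure at 37 degree celsius gave cell viability. Libraries NPC and MIPE were run as 8- and 11-point dose responses; RLUs normalized to DMSO (negative) and no-cell (cytotoxicity) controls.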

[7] = system: HEK293T; assay: as above; conditions: MCC and control cell lines, CellTiter-Glo viability, 72 h; series mostly up to 44.8 µM
How it was run: as §2
Note: nearly all actives have a fitted effect of over 60% in size.

COc1cc2c(cc1OC)CN(C(=O)[C@@H](NCc1ccncc1)C(C)(C)C)CC2
inactive: outcome [1] | outcome [2] | outcome [3] | max response [4] 5.18% | outcome [5] | outcome [6] | Potency [7]

O=C(NCC(=O)N1CC[C@H](NC2CCC(O)(c3ccc(-c4ncccn4)cn3)CC2)C1)c1cccc(C(F)(F)F)c1 (stereo partly specified)
inactive: max response [1] -2.44% | outcome [2] | outcome [3] | outcome [4] | max response [5] 3.11% | outcome [6] | Potency [7]

CC1(C)CC[C@]2(C(=O)O[C@@H]3O[C@H](CO)[C@@H](O)[C@H](O)[C@H]3O)CC[C@]3(C)C(=CCC4[C@@]5(C)C[C@@H](O)[C@H](O)[C@@](C)(CO)C5CC[C@]43C)C2C1 (stereo partly specified)
inactive: max response [1] 1.73% | outcome [2] | outcome [3] | outcome [4] | max response [5] -1.65% | outcome [6] inactive [at 17.4 µM] | Potency [7]

O=C(c1ccc(F)cc1)C1CCN(CCn2c(=O)nc3n(c2=O)CCCC3)CC1
inactive: max response [1] 3.3% | outcome [2] | outcome [3] inactive; activator | max response [4] -0.742% | max response [5] -0.166% | outcome [6] inactive; activator | Potency [7]

C/C=C(\C)C(=O)O[C@@H](C)[C@H]1CC[C@]2(O)C3CCC4C[C@@H](OC5CC(OC)C(OC6CC(OC)C(OC7CC(OC)C(OC8OC(C)C(OC9OC(CO)C(O)C(O)C9O)C(OC)C8O)C(C)O7)C(C)O6)C(C)O5)CC[C@]4(C)C3[C@H](O)[C@@H](O)[C@]12C (stereo partly specified)
inactive: max response [1] -8.84% | outcome [2] | outcome [3] | outcome [4] | outcome [5] | outcome [6] inactive [at 9.27 µM] | outcome [7] inactive [at 9.27 µM]

CC1(C)CC2C(O)C3=C(CC(C)(O)C2C1)C(=O)OC3O (stereo unspecified)
inactive: max response [1] -0.0685% | outcome [2] | outcome [3] | max response [4] 5.32% | outcome [5] | outcome [6] | Potency [7]

C=C1CC2[C@]3(C)C(=C(O)C(=O)[C@@]2(C)[C@]2(C(=O)OC)C(=O)C(C)OC(=O)[C@@]12C)C(C)(C)C(=O)CC3O (stereo partly specified)
inactive: max response [1] -4.87% | outcome [2] | outcome [3] | outcome [4] | max response [5] 0.571% | outcome [6] inactive [at 17.4 µM] | Potency [7]

CC12CC34C=CC(=O)C(C)(CCC(=O)O)C3C(CC1C4)O2 (stereo unspecified)
inactive: outcome [1] | outcome [2] | outcome [3] | max response [4] 5.48% | outcome [5] | outcome [6] | Potency [7]

COc1ccc2cc(OCC3(C(=O)O)CN(C(=O)c4ccc(F)cc4)C3)ccc2c1
inactive: outcome [1] | outcome [2] | outcome [3] | max response [4] 1.45% | outcome [5] | outcome [6] | Potency [7]

COc1ccc(/C=C/C(=O)O[C@@H]2[C@@H](O)[C@H](C)O[C@@H](OC3C4C=COC(O[C@@H]5O[C@H](CO)[C@@H](O)[C@H](O)[C@H]5O)C4C4(CO)OC34)[C@@H]2O)cc1OC (stereo partly specified)
inactive: max response [1] 0.628% | outcome [2] | outcome [3] | max response [4] -0.119% | max response [5] 0.929% | outcome [6] inactive [at 17.4 µM] | Potency [7]

CC1(C)CC[C@]2(C(=O)O)CC[C@]3(C)C(=CCC4[C@@]5(C)CCC(O[C@@H]6OC[C@H](O)[C@H](O)[C@H]6O[C@@H]6O[C@H](CO)[C@@H](O)[C@H](O)[C@H]6O)[C@@](C)(CO)C5CC[C@]43C)[C@@H]2C1 (stereo partly specified)
inactive: max response [1] -0.0042% | outcome [2] | outcome [3] | max response [4] 4.54% | max response [5] 2.38% | outcome [6] inactive [at 17.4 µM] | Potency [7]

C=C(C)C(C)C1OC23CC4(CO2)C(CCC2C5(C)CCC(OC6OCC(O)C(OC7OC(CO)C(O)C(OC8OCC(O)C(O)C8O)C7O)C6OC6OC(CO)C(O)C6O)C(C)(C)C5CCC24C)C3C(C)(O)C1OC(C)=O (stereo unspecified)
inactive: max response [1] -0.008% | outcome [2] | outcome [3] | max response [4] 6.52% | max response [5] -2.26% | outcome [6] inactive [at 9.27 µM] | outcome [7] inactive [at 9.27 µM]

C=C(C)[C@H]1C[C@@H](O)C(=C)CC[C@@H](O)C(=C)[C@@H](O)C1
inactive: max response [1] -0.626% | outcome [2] | outcome [3] | outcome [4] | max response [5] -1.51% | outcome [6] | Potency [7]

COc1ccccc1[C@@H]1C2=C(CC(C)(C)CC2=O)Nc2n[nH]c(C(F)(F)F)c21
inactive: max response [1] 3.92% | outcome [2] | outcome [3] | outcome [4] | outcome [5] | outcome [6] | Potency [7]

CCOc1nc2cccc(C(=O)OCc3oc(=O)oc3C)c2n1Cc1ccc(-c2ccccc2-c2noc(O)n2)cc1
inactive: outcome [1] | outcome [2] | outcome [3] | outcome [4] | outcome [5] | outcome [6] | Potency [7]

COc1ccc2c(c1O)OC[C@H]1c3ccc(O)cc3O[C@@H]21
inactive: max response [1] 2.17% | outcome [2] | outcome [3] | outcome [4] | outcome [5] | outcome [6] | Potency [7]

C=C1CC2(C(=O)O)CC1CCC2C1(C)CCCC2(C)C(=O)OC(O)C21 (stereo unspecified)
inactive: max response [1] -12.2% | outcome [2] | outcome [3] | outcome [4] | max response [5] 0.0241% | outcome [6] | Potency [7]

Clc1ccc(CN[C@H]2CCN(c3ncc(Br)cn3)C2)c(Cl)c1
inactive: max response [1] -7.31% | outcome [2] | outcome [3] | max response [4] -14.8% | max response [5] 4.57% | outcome [6] | Potency [7]

— PubChem BioAssay (NCATS)
